Source: PubChem BioAssay
EP2 modulator = modulates human prostaglandin E2 receptor EP2 signaling; induction, % at 25 µM; EP2-expressing cells, cAMP HTRF FRET, PGE2 co-stimulation; AID 940; P43116; actives 0.83% (n = 260,000);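 active = compounds whose cAMP rise, as percent of the full-agonist control response, exceeds 60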;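 also: rat C6 glioma line stably carrying human EP2 under a CMV promoter; the protocol text gives 20 µM as final concentration; 100% = response of wells given 1 µM PGE2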
CHT block = inhibits the human high affinity choline transporter; actives 0.86% (n = 310,000); Q9GZV3; B-score at 10 µM; AID 488975; CHT-expressing cells, membrane potential dye, choline response; hits give low values;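 active = B-score over 3 SD under the library average, and starting fluorescence ratio not unusually high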;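 also: choline stimulus applied at its EC90 after an EC20 pre-addition; B-score computed on integrated fluorescence ratio after choline addition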
Target sequence (Q9GZV3 whole entry, looked up): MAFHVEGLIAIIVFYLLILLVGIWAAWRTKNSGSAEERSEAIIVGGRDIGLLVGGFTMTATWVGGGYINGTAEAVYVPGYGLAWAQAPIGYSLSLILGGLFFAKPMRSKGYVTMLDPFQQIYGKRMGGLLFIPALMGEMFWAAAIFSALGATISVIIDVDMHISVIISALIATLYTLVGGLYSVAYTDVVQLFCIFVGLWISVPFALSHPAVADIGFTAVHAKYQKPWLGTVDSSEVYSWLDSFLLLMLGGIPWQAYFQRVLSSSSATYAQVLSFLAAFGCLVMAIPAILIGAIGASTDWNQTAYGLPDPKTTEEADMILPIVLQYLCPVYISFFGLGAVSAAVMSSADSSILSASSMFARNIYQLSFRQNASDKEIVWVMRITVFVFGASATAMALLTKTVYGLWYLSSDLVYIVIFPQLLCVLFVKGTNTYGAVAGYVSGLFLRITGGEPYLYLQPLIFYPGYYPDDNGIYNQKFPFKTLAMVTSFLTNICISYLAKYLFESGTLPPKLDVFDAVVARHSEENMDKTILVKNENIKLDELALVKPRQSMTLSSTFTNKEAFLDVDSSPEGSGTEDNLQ
CHT PAM = human CHT allosteric activation. Q9GZV3. CHT-expressing cells, membrane potential dye, choline EC20; hits give high values; LV-AA mutant CHT in HEK293 cells. B-score at 10 µM. actives 0.49% (n = 310,000);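 active = initial fluorescence not abnormally high and integrated response B-score, plate-corrected, over 3 SD above library mean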
EP2 antag = inhibitors of human EP2 prostaglandin E2 receptor. P43116. C6 glioma cells expressing human EP2, cAMP TR-FRET; cells stimulated with saturating PGE2. inhibition, % at 25 µM. actives 0.52% (n = 260,000). AID 1422;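 active = percent inhibition above 40 after rounding to a whole number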;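 also: rat C6 glioma host cells with rolipram phosphodiesterase inhibitor present; the protocol text gives 20 µM as final concentration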
EP2 cAMP induct = human EP2 receptor cAMP induction, negative in counter-screens | shares compounds with EP2 modulator | C6 glioma EP2 cells, cAMP HTRF induction; plus low (about EC15) PGE2 agonist | calls only at 20 µM (by protocol) | actives 47% (n = 1,300) | AID 1080;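 active = cAMP induction above 50% in the main assay while under 30% in all four parallel counter assays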;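 also: rat C6 glioma cells stably expressing human EP2 receptor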
* = called active by the depositor; i = inactive; · = no result shown; + = active, no number; ! = a repeat was not active. Hits are enriched below; roughly 2.1% of the tested compounds scored in any of these assays.

SMILES	EP2 modulator	CHT block	CHT PAM	EP2 antag	others
CNC[C@@H](SC)c1ccc(O)c(O)c1	40.1	·	·	7.9
S=c1[nH]nc(-c2ccc(Br)o2)n1Cc1ccccc1	62.1*	i	i	8.2	EP2 cAMP induct=i
CCC(CN1CCOCC1)NC(=O)Cc1csc(-c2ccccc2F)n1 (configuration not stated)	-25.5	·	·	6.4
Cc1ccc(N(C)C2SC(=O)NC2=O)cc1 (configuration not stated)	-14.6	·	·	11.8
Cc1cc(C)n(-c2cc(-c3ccccc3)nc(C)n2)n1	68.9*	i	i	13.2	EP2 cAMP induct=i
CCSc1nnc(-c2ccc(Cl)cc2)c2ccccc12	65.5*	i	i	3.2	EP2 cAMP induct=i
Cc1noc2ncnc(Sc3c(Cl)cccc3Cl)c12	66.1*	i	i	22.9	EP2 cAMP induct=i
CCCOc1cccc(C2C(C(=O)c3ccc(C)o3)=C(O)C(=O)N2c2nc(C)c(C(C)=O)s2)c1 (configuration not stated)	·	i	i	·
S=c1[nH]nc(C2CCCCC2)n1Cc1ccccc1	57.7	i	i	9.8	EP2 cAMP induct=i
CN1[C@@H]2CC(OC(=O)[C@@H](CO)c3ccccc3)C[C@H]1[C@H]1O[C@H]12 (some centres not stated)	24.0	·	·	51.8*
O=S(=O)(c1ccc(F)c(Cl)c1)N1CCCC1	68.1*	i	i	6.8	EP2 cAMP induct=i
N#Cc1ccc(OC(=O)c2cnccn2)cc1	·	i	i	·
Cc1ccc(C(=O)N2C(=O)C(c3ccccc3)Oc3ccccc32)cc1 (configuration not stated)	87.2*	i	i	9.8
N#Cc1c(NC(=O)CSc2nc(N)cc(N)n2)sc2c1CCCC2	-82.7	·	·	8.0
CC1=NOC(=O)/C1=C\c1ccc(-c2ccc(Br)cc2)o1	-69.0	·	·	76.5*
Cc1cccc(C)c1NC(=O)CSc1nnc(Cn2nnc(-c3ccccc3)n2)n1-c1ccccc1	73.8*	i	i	2.9	EP2 cAMP induct=i
O=C(Cn1cc(CO)c2ccccc21)Nc1ccc(F)cc1	-50.8	·	·	13.1
O=S(=O)(Nc1ccccc1N1CCCCC1)c1ccc(Cl)s1	68.8*	i	i	5.5	EP2 cAMP induct=i
Oc1c(Cl)cc(Cl)cc1Sc1cc(Cl)cc(Cl)c1O	76.3*!	i	i	21.2	EP2 cAMP induct=i
CCOC(=O)c1c(NC(=O)CN(CC)CC)sc2c1CCN(C(=O)OCC)C2	71.6*	i	i	9.4	EP2 cAMP induct=+
O=C1c2cccc3c([N+](=O)[O-])ccc(c23)C(=O)N1c1ccccn1	-42.4	i	i	19.5
O=C(Nc1ccc2oc(-c3ccc4nc[nH]c4c3)nc2c1)c1ccco1	-24.1	·	·	13.2
CCC(C)(C)n1nnnc1C(c1cc2cc(C)c(C)cc2[nH]c1=O)N1CCc2ccccc2C1 (configuration not stated)	25.6	·	·	16.6
COc1ccc(-n2c(SCC(=O)Nc3ccccc3OC)nnc2-c2ccc(Cl)cc2)cc1	-52.9	·	·	9.5
COc1cccc(C(C(=O)NC(C)(C)C)N(CCC(C)C)C(=O)CCC(=O)Nc2cc(C)on2)c1OC (configuration not stated)	7.8	i	i	6.5
SMILES	EP2 modulator	CHT block	CHT PAM	EP2 antag	others
CCCN(Cc1cc2cc(OC)ccc2[nH]c1=O)C(=O)c1cccc(OC)c1	-14.8	·	·	6.2
CCCn1c(=O)c(C(=O)NCCCCl)c(O)c2ccccc21	70.4*	·	·	19.4
Cc1cc2c(C)ccc(C)c2nc1SCC(=O)O	79.0*	·	·	13.6
N#Cc1cn(Cc2ccc(Cl)cc2)c2ccccc12	67.3*	·	·	15.4
O=C(CN1C(=O)[C@@H]2CCCN2C(=O)c2ccccc21)NCCc1ccccc1	-16.7	·	·	14.2
Cc1ccc(Cl)cc1N1CCN(C(=O)c2cc3sccc3n2C)CC1	-29.6	·	·	13.2
O=C(NCCn1nc(-c2cccs2)ccc1=O)C1(c2ccc(Cl)cc2)CC1	-16.2	·	·	10.6
NC(=O)c1nc(-c2ccc(-c3ccccc3)cc2)nc2c1[nH]c(=O)n2CC1CCCO1 (configuration not stated)	2.2	·	·	10.4
Cc1cc(SCCC(=O)O)nc2c(C)cccc12	82.1*	i	i	12.1	EP2 cAMP induct=i
O=C1c2ccccc2-c2c(NCCc3ccccc3)c(=O)[nH]c3cccc1c23	65.8*	·	·	10.3
Cc1ccc(S(=O)(=O)/N=C2/C=C(Sc3ncn[nH]3)C(=O)c3ccccc32)c(C)c1	-61.1	i	i	54.3*
CCC(c1nnnn1C1CCCCC1)N(Cc1ccccc1)Cc1cc2cc(C)c(C)cc2[nH]c1=O (configuration not stated)	59.2	·	·	7.3
CC1(C)C2CCC1(C)C(OC(=O)CC(=O)O)C2 (configuration not stated)	61.5*	i	i	16.9	EP2 cAMP induct=+
O=C(Cc1ccc(F)cc1)N1CCCC(c2ncncc2-c2ccncc2)C1 (configuration not stated)	-35.6	·	·	·
COP(=O)(OC)c1nc(-c2cccc3ccccc23)oc1NCCc1ccccc1	46.4	i	i	6.8
O=C1CCCC2=C1C(c1c(Cl)cccc1Cl)C1=C(CCCC1=O)N2	-1.9	·	·	5.4
CCOc1ccc(Cl)cc1/C=C1/C(=O)ON=C1C	·	i	i	·
CCOC(=O)c1oc2ccccc2c1NC(=O)c1cccc(OC)c1OC	65.8*	i	i	10.1	EP2 cAMP induct=i
COCCCNC(=S)N(Cc1cc2cc(C)cc(C)c2[nH]c1=O)C1CCCC1	-22.7	·	·	13.5
CCOC(=O)c1c(NC(=O)CN2CCCCC2)sc(C)c1C	67.0*	i	i	5.8	EP2 cAMP induct=+
N#Cc1c(NC(=O)CCN2C(=O)c3ccccc3C2=O)oc(-c2ccccc2)c1-c1ccccc1	29.0	-5.92*	i	12.3
Cc1ccc(-n2c(Cc3cccc4ccccc34)n[nH]c2=S)c(C)c1	60.6*	i	i	7.1	EP2 cAMP induct=+
CC(C)n1cc(-c2ccc(Cl)cc2)cc(C#N)c1=O	68.4*	i	i	10.1	EP2 cAMP induct=i
O=C1Nc2ccc(S(=O)(=O)N3CCCC3)c3cccc1c23	-66.1	i	i	7.0
Cc1cc(C(F)F)n2ncc(C(=O)N3CCC(c4[nH]ncc4-c4ccncc4)CC3)c2n1	-17.5	·	·	·
Cc1cc(C)c2cc(CN(Cc3cccs3)C(c3nnnn3C(C)(C)C)C(C)C)c(=O)[nH]c2c1 (configuration not stated)	61.4*	·	·	14.5
Cc1cc(C(F)(F)F)n2nc(C(=O)N3CCN(Cc4ccco4)C[C@@H]3C(C)C)cc2n1	-31.4	·	·	·
CCn1c2ccccc2n2c(=O)n(CC(=O)N3C(C)CCCC3C)nc12 (configuration not stated)	-5.8	·	·	·
CCOC(=O)C1=C(CC)Nc2ccccc2N=C1NC(=O)c1oc2ccccc2c1C	68.5*	i	i	14.1	EP2 cAMP induct=i
